{"source": "ChEMBL document CHEMBL3988442", "about": "“University of Dundee, Small-Polar-MMV Screening Library” (2021)", "note": "The campaign covered roughly 48,000 compounds. About 13,000 (27%) showed an effect of 50% or more. Some of the results follow."}
{"test_system": "Wolbachia pipientis", "assay": "Anti-Wolbachia Cell-Based Screen", "assay_type": "functional", "parameters": "scale not given: in the data most compounds retested in dose-response had high values", "conditions": "5 µM", "units": {"Percent Effect": "%"}}
{"smiles": "Cc1ccc(NC(=O)C2CSCN2C(=O)c2cnn(C)c2)c(C)c1", "note": "(stereo not drawn)", "Percent Effect": -7.721}
{"smiles": "COCC1CC2(CCN(C(=O)c3ccco3)CC2)CN1C(C)C.O=C(O)C(F)(F)F", "note": "(stereo not drawn)", "Percent Effect": 111.9}
{"smiles": "CN1CCN(C(=O)CCc2ccccc2)Cc2cccnc21.O=C(O)C(F)(F)F", "Percent Effect": -4.699}
{"smiles": "CCc1ccc(CN(C)C(=O)c2ccc(CSc3nnc[nH]3)o2)nc1", "Percent Effect": -27.23}
{"smiles": "Cc1nnc(NC(=O)CN(C)C2CCCN(c3cccnn3)C2)s1", "note": "(stereo not drawn)", "Percent Effect": 131.3}
{"smiles": "CCc1cc(O)n2nc(C3CCCN3C(=O)c3ccccn3)cc2n1", "note": "(stereo not drawn)", "Percent Effect": 131.2}
{"smiles": "COc1cccc(C(=O)N2CCCCC2CNC(N)=O)c1", "note": "(stereo not drawn)", "Percent Effect": 4.596}
{"smiles": "CCc1nccn1C1CCCN(C(=O)c2ccc(N(C)C)nn2)C1", "note": "(stereo not drawn)", "Percent Effect": 8.431}
{"smiles": "O=c1cc(-c2cccnc2)nc(-c2ccc(CN3CC[C@H](O)C3)cc2)[nH]1", "Percent Effect": -0.3576}
{"smiles": "CN1CCCN(c2nccc(-c3cncnc3C3CCCCC3)n2)CC1", "Percent Effect": 86.07}
{"smiles": "CC(C)(C)C(=O)N1CCN(C(=O)Nc2cnn(CC(F)F)c2)CC1", "Percent Effect": 14.61}
{"smiles": "CN(CC(N)=O)C(=O)CCCn1ccc2cc(Cl)ccc21", "Percent Effect": -3.904}
{"smiles": "Cc1nc(CCN(C)C(=O)C2COc3ccccc3C2)no1", "note": "(stereo not drawn)", "Percent Effect": -0.4164}
{"smiles": "O=C(NCCn1ccnc1)c1csc(Br)c1", "Percent Effect": 7.312}
{"smiles": "O=C1CCC2(CCCN(C(=O)c3ccoc3)C2)CN1Cc1ccncc1", "note": "(stereo not drawn)", "Percent Effect": 9.259}
{"smiles": "CCn1ncnc1C(C)Nc1cc(C2CCNCC2)nc(C)n1", "note": "(stereo not drawn)", "Percent Effect": 90.92}
{"smiles": "COCCN1CC2(CCCN(C(=O)NCc3ccccc3)C2)CCC1=O", "note": "(stereo not drawn)", "Percent Effect": -41.75}
{"smiles": "COC(=O)CNCC1(O)CCCN(Cc2cccc(F)c2F)C1=O", "note": "(stereo not drawn)", "Percent Effect": 2.816}
{"smiles": "O=C(NC1CC1)N1CCOCC2(CCN(Cc3cccs3)C2)C1.O=C(O)C(F)(F)F", "note": "(stereo not drawn)", "Percent Effect": 89.31}
{"smiles": "COc1ccc2nc(CNC(=O)c3cc(C(C)C)no3)[nH]c2c1", "Percent Effect": -7.08}
{"smiles": "Cc1cccc(C(=O)NCc2ccc(CS(N)(=O)=O)cc2)n1", "Percent Effect": 93.95}
{"smiles": "CCCc1cnc(C)nc1N1CCC2(CCCO2)CC1", "Percent Effect": -4.323}
{"smiles": "Cc1ccc(C)c(C(=O)NC2CCC(N3C(=O)CCC3=O)CC2)c1", "note": "(stereo not drawn)", "Percent Effect": 7.383}
{"smiles": "NC(=O)Cn1ccnc1C1CCCN(CCSc2ccccc2)C1", "note": "(stereo not drawn)", "Percent Effect": 0.1316}
{"smiles": "CC[C@H](Nc1nc(C(C)C)nc2c1cnn2C)c1ccccc1", "Percent Effect": -13.66}
{"smiles": "Cc1cc(CN2CCN(C(C)C(=O)NCc3cccs3)CC2)no1", "note": "(stereo not drawn)", "Percent Effect": -4.683}
{"smiles": "CCc1ccc(C(=O)N2CCN(Cc3ccc(F)cc3)CC2)s1", "Percent Effect": -10.91}
{"smiles": "O=C(c1cnc(-c2cccs2)s1)N1CCCN2CCCC2C1", "note": "(stereo not drawn)", "Percent Effect": 13.8}
{"smiles": "Cc1ccn(CCC(=O)N2CCCC(Cc3cccnc3)C2)n1", "note": "(stereo not drawn)", "Percent Effect": 122.4}
{"smiles": "COc1cccc(CN2CCC3(CC2)CCN(c2ncccn2)C3)c1.O=C(O)C(F)(F)F.O=C(O)C(F)(F)F", "Percent Effect": 13.94}
{"smiles": "COCC1CN(C(=O)Nc2ccc(Cl)cc2Cl)CCO1", "note": "(stereo not drawn)", "Percent Effect": -1.722}
{"smiles": "Cc1n[nH]c(C)c1CCC(=O)NCC1COc2ccccc2C1", "note": "(stereo not drawn)", "Percent Effect": -6.3}
{"smiles": "CC(C)(C)NS(=O)(=O)c1ccccc1CNCc1ccccc1", "Percent Effect": 8.138}
{"smiles": "O=C(Cc1ccccn1)N1C[C@H](OCc2cccnc2)[C@H]2COC[C@H]21.O=C(O)C(F)(F)F.O=C(O)C(F)(F)F", "Percent Effect": 111.5}
{"smiles": "COc1cccc(SCCCn2cnc3c(N)ncnc32)c1", "Percent Effect": 97.7}
{"smiles": "CS(=O)(=O)N1C[C@@H]2CC[C@H](C1)N(C(=O)CCn1cnc3ccccc31)C2", "Percent Effect": 6.293}
{"smiles": "Cc1ncccc1OC1(C(=O)NCc2noc(C(C)C)n2)CCNCC1", "Percent Effect": -7.244}
{"smiles": "COc1cccc(CC(=O)N2Cc3nccn3CC(CN(C)C)C2)c1", "note": "(stereo not drawn)", "Percent Effect": 80.89}
{"smiles": "COc1ccc(C(C)NC(=O)NCCCn2cncn2)cc1F", "note": "(stereo not drawn)", "Percent Effect": 3.932}
{"smiles": "CC(=O)N1CCN(CCNS(=O)(=O)c2ccc(F)c(F)c2)CC1", "Percent Effect": 114.9}
{"smiles": "CNc1c(NCc2ccco2)c(=O)c1=O", "Percent Effect": 113.6}
{"smiles": "O=C1O[C@@H]2CN(Cc3cc4ccccc4o3)C[C@@H]2N1Cc1ccccn1", "Percent Effect": 8.786}
{"smiles": "Cl.Cn1nc(C2CCN(C(=O)Cc3cccc(F)c3)CC2)c2cccnc21", "Percent Effect": -4.432}
{"smiles": "Cc1nc(CCN2CCC(Oc3ccccc3F)CC2)c(C)s1", "Percent Effect": 0}
{"smiles": "Cn1cnc2c1CCN(Cc1ccc(C(=O)N3CCCC3)cc1)C2", "Percent Effect": 0.7019}
{"smiles": "CN(CCCOc1ccccc1)C(=O)c1csc(-c2nnc[nH]2)n1", "Percent Effect": 111.9}
{"smiles": "O=C(c1ccc(C2CCCN2)s1)N1CC=CC1", "note": "(stereo not drawn)", "Percent Effect": 0.32}
{"smiles": "Cc1nc(CN2CC(CCCc3ccccn3)(C(=O)N(C)C)C2)co1", "Percent Effect": 55.58}
{"smiles": "Cc1cnc(N2CCC(c3ccccc3)CC2)nc1-c1ccnn1C", "Percent Effect": -8.504}
{"smiles": "O=C(NCc1ccc(CN2CCCCC2)cc1)Nc1cccnc1", "Percent Effect": -23.63}
{"smiles": "CCn1cc(CNC2CC(=O)N(CCc3cccc(Cl)c3)C2)cn1", "note": "(stereo not drawn)", "Percent Effect": -6.807}
{"smiles": "COC(=O)CN(Cc1ccccc1C)C(=O)CCNC(=O)C(C)(C)C", "Percent Effect": 10.54}
{"smiles": "CCOc1ccc(C(=O)N(C)Cc2nccn2CC(F)(F)F)cc1", "Percent Effect": 117.2}
{"smiles": "Cc1cc(NC(=O)CNc2cccc(OC(F)F)c2C)n(C)n1", "Percent Effect": -2.043}
{"smiles": "COc1ccc(C(=O)NS(=O)(=O)c2ccc(C#N)cc2C(F)(F)F)cc1", "Percent Effect": -4.886}
{"smiles": "CC(C)(C)c1noc(CCCC(=O)N2CCNC(=O)CC2)n1", "Percent Effect": -18.62}
{"smiles": "O=C(NCc1ccc(F)cc1F)C(c1cccnc1)N1CCOCC1", "note": "(stereo not drawn)", "Percent Effect": -3.204}
{"smiles": "CCC(C(=O)NCc1csc(-c2ncccn2)n1)n1cccn1", "note": "(stereo not drawn)", "Percent Effect": 6.719}
{"smiles": "CCCN(Cc1ccc(S(=O)(=O)NC)cc1)Cc1ccccc1OC", "Percent Effect": 2.153}
{"smiles": "COc1ccc(OC)c(CN(C(=O)c2ccc(C)[nH]c2=O)C2CC2)c1", "Percent Effect": -3.072}
{"smiles": "CCOc1ccc(C(=O)Nc2c(C)nc3scc(C)n3c2=O)cc1", "Percent Effect": -3.66}
{"smiles": "Cc1cc(C)n(-c2nc(C(=O)NCCN3CCC(C)CC3)cs2)n1", "Percent Effect": 74.92}
{"smiles": "COc1ccc(CC(C)(O)CNC(=O)c2cccs2)cc1", "note": "(stereo not drawn)", "Percent Effect": 9.514}
